# Experimental data taken from the supplement of paper PMC10338343.
# ± gives the standard deviation.
# Columns and labels:
# [1] = tested on: MILI (PIWIL2) piRISC loaded with piRNA #1 (26 nt); assay: pre-steady-state target cleavage rate (min^-1); guide: piRNA #1 5'p-UGAGGUAGUAGGUUGUAUAGUAUCCA; higher = faster piRNA-guided slicing of the target; settings: auxiliary factor: 500 nM mouse GTSF1
# Summary of the method: (§1)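 Cleave-'n-Seq used a transcribed, DNA-blocked target RNA library at 0.1 nM and active affinity-purified piRISC with one synthetic guide at 1 nM, with or without 500 nM GTSF1 partner protein, in HEPES–potassium acetate buffer at 33 °C for 0–8 or 0–960 min. Uncleaved targets were sequenced and normalised to depth and to weakly complementary targets, and three trials were pooled with k3 capped at 0.0001 min^-1. The pre-steady-state cleavage rate was estimated by a burst-and-steady-state fit.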
# [2] = tested on: EfPiwi piRISC loaded with piRNA #1 (26 nt); assay: pre-steady-state target cleavage rate (min^-1); auxiliary factor: 500 nM Ephydatia muelleri Gtsf1; guide: piRNA #1 5'p-UGAGGUAGUAGGUUGUAUAGUAUCCA; MIWI and MILI are mouse PIWI proteins and EfPiwi is from a freshwater sponge; tags in brackets are library labels; higher = faster piRNA-guided slicing of the target
# Summary of the method: as §1
Sequence,pre-steady-state target cleavage rate [1],pre-steady-state target cleavage rate [2]
GGAGUGGAUACAUACAACCUACUACCUCA,0.131 ± 0.011,0.131 ± 0.048
GGAGACGAUACUGUACAACCUACUACCUCA,0.169 ± 0.018,0.0777 ± 0.025
GGAGUCCAUACUAUACAACCUACUACCUCA,0.181 ± 0.015,0.0575 ± 0.019
GGAGAGUGAUACUAUACAACCUACUACCUCA,0.227 ± 0.016,0.171 ± 0.053
GGAGAGGAUACUAUACUUCCUACUACCUCA,0.19 ± 0.015,0.00555 ± 0.0051
GGAGUGGAUACUAUACUACCUUCUACCUCA,0.0207 ± 0.0034,0.00331 ± 0.0022
GGAGACGAUACUAUACAUCCUAGUACCUCA,0.0834 ± 0.019,0.0031 ± 0.001
GGAGUGGAUACUAUACUACCUAGUACCUCA,0.0719 ± 0.013,0.00311 ± 0.0019
GGAGACGAUACUAUACAUCCAACUACCUCA,0.00801 ± 0.0028,0.00562 ± 0.0029
GGAGACCAUACUAUACAUCCUACUACCUCA,0.302 ± 0.025,0.00918 ± 0.0027
GGAGAGGAUACUAUAGAACCUACUACCACA,0.0636 ± 0.0099,0.00261 ± 0.0014
GGAGACGAUACUAUACAACCUACUCCCUCA,0.106 ± 0.017,0.00312 ± 0.00092
GGAGACCAUACUAUAGAACCUACUACCUCA,0.116 ± 0.016,0.00367 ± 0.0017
GGAGAGGAUUCUAUACAAGCUACUACCUCA,0.15 ± 0.01,0.00384 ± 0.0028
GGAGACCAAACUAUACAACCUACUACGUCA,0.042 ± 0.015,0.00503 ± 0.0027
GGAGUGGAUAGUAUACAUCCUACUACCUCA,0.189 ± 0.017,0.00444 ± 0.0024
GGAGAGGAUACUAUACAAGCUUCUACCUCA,0.0253 ± 0.0037,0.0045 ± 0.0024
GGAGACCUUACUAUACAACCUACUACGUGA,0.137 ± 0.024,0.00535 ± 0.0036
GGAGAGGAUACUAUUCAACCUACUUCCUCA,0.0111 ± 0.0046,0.00313 ± 0.0024
GGAGACCAUACUAUACAGCCUACUACCUCA,0.157 ± 0.02,0.16 ± 0.053

Sequence,pre-steady-state target cleavage rate [1],pre-steady-state target cleavage rate [2]
GGAGUGGAUUCUAUACUACCUACUACCUCA,0.155 ± 0.0078,0.00505 ± 0.0034
GGAGAGGAUAACUAUACAACCUACUACCUCA,0.0525 ± 0.0054,0.104 ± 0.039
GGAGUGGAUACUAUACAUCCUACUACCACA,0.108 ± 0.014,0.00415 ± 0.0017
GGAGUGGAUACUAUACAAGCUACUACGUCA,0.0651 ± 0.013,0.00405 ± 0.0015
GGAGUGCUUACUAUACAACCUACUACCUCA,0.162 ± 0.0091,0.0694 ± 0.025
GGAGUCGAUUCUAUACAACCUACUACCUCA,0.182 ± 0.01,0.00723 ± 0.0043
GGAGAGGAUACUUAUCAACCUACUACCUCA,0.135 ± 0.0097,0.00553 ± 0.0043
GGAGAGGUAUACUAUACAACCUACUACCUCA,0.111 ± 0.0086,0.0588 ± 0.023
GGAGACCUAUCUAUACAACCUACUACCUUCA,0.139 ± 0.017,0.0604 ± 0.023
GGAGAGCAUACUAUACAUCCUACUACCUCA,0.335 ± 0.02,0.00491 ± 0.0024
GGAGACCAUACUAUACAACCUACAACGUCA,0.0302 ± 0.012,0.00373 ± 0.0033
GGAGACCUAUCUAUACAACCUGCUACCUCA,0.0162 ± 0.0048,0.00697 ± 0.0045
GGAGACCUAUCUAUACAACCUACUACCCCA,0.123 ± 0.02,0.00444 ± 0.0032
GGAGUGGAUACUCUACAACCUACUACCUCA,0.194 ± 0.011,0.00588 ± 0.0041
GGAGAGGAUACUAUACAACGUACUACCUCA,0.0143 ± 0.003,0.0053 ± 0.0021
GGAGACCUAAUCUAUACAACCUACUACCUCA,0.11 ± 0.024,0.297 ± 0.099
GGAGACGAUACAAUACAACCUACUACGUCA,0.102 ± 0.015,0.00361 ± 0.0032
GGAGACCUUACUAUACAACGUACUACGUCA,0.00879 ± 0.0038,0.00267 ± 0.0018
GGAGACGUUACUAUACAACCUACUACCUGA,0.102 ± 0.016,0.00573 ± 0.0022
GGAGACCUAACUAUACAACGUACUUCCUCA,0.0215 ± 0.0078,0.00713 ± 0.0049

Sequence,pre-steady-state target cleavage rate [1],pre-steady-state target cleavage rate [2]
GGAGACGAUACUAUACAACCAACUACCUGA,0.00533 ± 0.0024,0.00427 ± 0.0022
GGAGAGGAUACUAUACAACCUAUCUACCUCA,0.128 ± 0.012,0.00568 ± 0.0029
GGAGACCUAACUAUACAACCUACUACCUUA,0.12 ± 0.028,0.0211 ± 0.0092
GGAGAGCAUACUAUACAACCUACUACCUCA,0.188 ± 0.015,0.0285 ± 0.012
GGAGACGAUACUAAACAACGUACUACCUCA,0.017 ± 0.0026,0.00192 ± 0.0019
GGAGAGGAUACUAUACAACCGUACUACCUCA,0.00509 ± 0.0031,0.00659 ± 0.0028
GGAGACGAUACUAAUACAACCUACUACCUCA,0.134 ± 0.01,0.0773 ± 0.031
GGAGUGGAUACUAAACAACCUAGUACCUCA,0.0567 ± 0.011,0.00256 ± 0.0016
GGAGACCUAUCUAUACAACCUACUACCUUA,0.103 ± 0.015,0.0739 ± 0.027
GGAGAGGAUACUAUACAACCUACACCUCA,0.00718 ± 0.0031,0.00361 ± 0.002
GGAGAGCAAACUAUACAACCUACUACCUCA,0.113 ± 0.019,0.0127 ± 0.0059
GGAGAGCAUACUAUACAACCUACAACCUCA,0.133 ± 0.015,0.0026 ± 0.0017
GGAGACGAUACUAUACAACCUACUACCGCA,0.161 ± 0.021,0.00926 ± 0.0033
GGAGACCAUACUUUACAACCUACUACCUCA,0.168 ± 0.014,0.017 ± 0.0071
GGAGUGGAUACUAUACAACCUACUAGCUCA,0.0481 ± 0.0088,0.00429 ± 0.0016
GGAGACGAUAGCUAUACAACCUACUACCUCA,0.0779 ± 0.0075,0.0112 ± 0.0049
GGAGACCAUACUACUACAACCUACUACCUCA,0.137 ± 0.015,0.0205 ± 0.0057
GGAGACCUAACUAUACAACCUACUACGACA,0.118 ± 0.037,0.00325 ± 0.0029
GGAGAGGAUUGUAUACAACCUACUACCUCA,0.103 ± 0.0085,0.00676 ± 0.0048
GGAGUGGAAACUAUACAACCUUCUACCUCA,0.00517 ± 0.0028,0.00484 ± 0.0029
